# The full data set covers some 7,900 targets. This sample favours those with a hit. About 0.6% of all pairs of compound and target were hits. Values without a mark were called inactive.
# What was measured:
# Experiment in all cases: log2 fold change, soluble protein after heating vs DMSO (PISA); higher = thermal stabilisation; K562 cells, 10 uM, 30 min; active = over 0.2 and 3.5 SD of the protein, either way, in both replicates (recomputed)
# [1] = compound: CC[C@@H]1C(=O)N(C)c2cnc(Nc3ccc(C(=O)NC4CCN(C)CC4)cc3OC)nc2N1C1CCCC1
# Method in brief: (§1)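 Values are thermal stability changes relative to control samples and are taken from duplicates. They are stated as log2 fold changes. Before quantification by TMTpro 16plex LC-MS/MS with equalised channel sums, K562 cells at 2×10^6 cells/mL were treated with 10 μM compound for 30 min, heated in aliquots for 3 min across 48°C-58°C, pooled, extracted in PBS with 0.5% NP-40 at 4°C, and centrifuged at 21,000xg for 90 min to give the soluble supernatant.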
# volasertib = compound: CC[C@@H]1C(=O)N(C)c2cnc(Nc3ccc(C(=O)N[C@H]4CC[C@H](N5CCN(CC6CC6)CC5)CC4)cc3OC)nc2N1C(C)C [volasertib]
# Method in brief: as §1
# [2] = compound: CC[C@H](C)N1C=C(C2=C(C=C(C=C21)C3=CN=C(C=C3)N4CCNCC4)C(=O)NCC5=C(C=C(NC5=O)C)C)C
# Method in brief: as §1
# epoxomicin = compound: CC[C@H](C)[C@@H](C(=O)N[C@@H]([C@@H](C)O)C(=O)N[C@@H](CC(C)C)C(=O)[C@]1(CO1)C)NC(=O)[C@H]([C@@H](C)CC)N(C)C(=O)C [epoxomicin]
# Method in brief: as §1
# [3] = compound: CCn1c(C(=O)N(C2CC2)C2CC2)cc2c3c(ncn3C)c(Nc3cc(C)n(C)n3)nc21
# Method in brief: as §1
# [4] = compound: CCn1cc(-c2ccnc3[nH]c(-c4cccc(CN(C)C)c4)cc23)c(-c2ccc(NC(=O)N(C)C)cc2)n1
# Method in brief: as §1
# [5] = compound: CN(C)CC(=O)Nc1ccc2[nH]c(=O)c3ccccc3c2c1
# Method in brief: as §1
# rosiglitazone = compound: CN(CCOC1=CC=C(C=C1)C[C@H]2C(=O)NC(=O)S2)C3=CC=CC=N3 (racemic) [rosiglitazone]
# Method in brief: as §1
# [6] = compound: CN1C2=C(C3=C1C(=O)N(N=C3)CC4=CC(=CC=C4)N)SC(=C2)S(=O)C
# Method in brief: as §1
# [7] = compound: CN1CCC(CNc2ccc3ncc(-c4cccc(OC(F)(F)F)c4)n3n2)CC1
# Method in brief: as §1
# saracatinib = compound: CN1CCN(CCOc2cc(OC3CCOCC3)c3c(Nc4c(Cl)ccc5c4OCO5)ncnc3c2)CC1 [saracatinib]
# Method in brief: as §1
# sotrastaurin = compound: CN1CCN(c2nc(C3=C(c4c[nH]c5ccccc45)C(=O)NC3=O)c3ccccc3n2)CC1 [sotrastaurin]
# Method in brief: as §1
# alvocidib = compound: CN1CC[C@H](c2c(O)cc(O)c3c(=O)cc(-c4ccccc4Cl)oc23)[C@H](O)C1 [alvocidib]
# Method in brief: as §1
# Tubastatin A = compound: CN1CCc2c(c3ccccc3n2Cc2ccc(C(=O)NO)cc2)C1 [Tubastatin A]
# Method in brief: as §1
# [8] = compound: CNC(=O)C1=CC=CC=C1NC2=NC(=NC=C2Cl)NC3=C(C=C(C=C3)N4CCOCC4)OC
# Method in brief: as §1
# defactinib = compound: CNC(=O)c1ccc(Nc2ncc(C(F)(F)F)c(NCc3nccnc3N(C)S(C)(=O)=O)n2)cc1 [defactinib]
# Method in brief: as §1
# rucaparib = compound: CNCc1ccc(-c2[nH]c3cc(F)cc4c3c2CCNC4=O)cc1 [rucaparib]
# Method in brief: as §1
# [9] = compound: CNc1nc(-c2ccc3c(N)n[nH]c3c2)cc(N2C[C@@H](C(=O)NC3CCCCC3)CC[C@H]2C)n1
# Method in brief: as §1
# encorafenib = compound: COC(=O)N[C@@H](C)CNc1nccc(-c2cn(C(C)C)nc2-c2cc(Cl)cc(NS(C)(=O)=O)c2F)n1 [encorafenib]
# Method in brief: as §1
# [10] = compound: COC(=O)[C@H](CCSC)NC(=O)C1=C(C=C(C=C1)NC[C@H](CS)N)C2=CC=CC=C2
# Method in brief: as §1
# Sequence of UniProt Q16629 (Q16629 whole entry, looked up): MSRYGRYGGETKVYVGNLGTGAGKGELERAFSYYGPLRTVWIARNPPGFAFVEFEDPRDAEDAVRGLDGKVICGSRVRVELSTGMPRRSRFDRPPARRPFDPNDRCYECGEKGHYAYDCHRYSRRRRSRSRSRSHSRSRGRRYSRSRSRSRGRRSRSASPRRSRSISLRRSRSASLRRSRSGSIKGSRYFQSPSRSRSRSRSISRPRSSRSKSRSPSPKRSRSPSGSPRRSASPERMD
# Sequence of UniProt Q16594 (Q16594 whole entry, looked up): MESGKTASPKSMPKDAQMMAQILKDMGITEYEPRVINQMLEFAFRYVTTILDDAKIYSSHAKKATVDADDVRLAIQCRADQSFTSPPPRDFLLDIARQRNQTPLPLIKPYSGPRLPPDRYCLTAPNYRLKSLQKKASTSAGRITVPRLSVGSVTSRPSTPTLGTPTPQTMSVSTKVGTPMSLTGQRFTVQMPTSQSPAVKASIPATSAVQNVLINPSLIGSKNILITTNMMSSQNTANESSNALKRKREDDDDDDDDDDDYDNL
# Sequence of UniProt O60493 (O60493 whole entry, looked up): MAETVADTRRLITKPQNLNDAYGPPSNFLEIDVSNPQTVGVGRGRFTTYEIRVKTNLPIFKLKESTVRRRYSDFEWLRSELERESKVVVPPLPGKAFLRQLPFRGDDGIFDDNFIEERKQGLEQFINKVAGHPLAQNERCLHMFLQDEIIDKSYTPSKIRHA
# Sequence of UniProt Q9Y4R8 (Q9Y4R8 whole entry, looked up): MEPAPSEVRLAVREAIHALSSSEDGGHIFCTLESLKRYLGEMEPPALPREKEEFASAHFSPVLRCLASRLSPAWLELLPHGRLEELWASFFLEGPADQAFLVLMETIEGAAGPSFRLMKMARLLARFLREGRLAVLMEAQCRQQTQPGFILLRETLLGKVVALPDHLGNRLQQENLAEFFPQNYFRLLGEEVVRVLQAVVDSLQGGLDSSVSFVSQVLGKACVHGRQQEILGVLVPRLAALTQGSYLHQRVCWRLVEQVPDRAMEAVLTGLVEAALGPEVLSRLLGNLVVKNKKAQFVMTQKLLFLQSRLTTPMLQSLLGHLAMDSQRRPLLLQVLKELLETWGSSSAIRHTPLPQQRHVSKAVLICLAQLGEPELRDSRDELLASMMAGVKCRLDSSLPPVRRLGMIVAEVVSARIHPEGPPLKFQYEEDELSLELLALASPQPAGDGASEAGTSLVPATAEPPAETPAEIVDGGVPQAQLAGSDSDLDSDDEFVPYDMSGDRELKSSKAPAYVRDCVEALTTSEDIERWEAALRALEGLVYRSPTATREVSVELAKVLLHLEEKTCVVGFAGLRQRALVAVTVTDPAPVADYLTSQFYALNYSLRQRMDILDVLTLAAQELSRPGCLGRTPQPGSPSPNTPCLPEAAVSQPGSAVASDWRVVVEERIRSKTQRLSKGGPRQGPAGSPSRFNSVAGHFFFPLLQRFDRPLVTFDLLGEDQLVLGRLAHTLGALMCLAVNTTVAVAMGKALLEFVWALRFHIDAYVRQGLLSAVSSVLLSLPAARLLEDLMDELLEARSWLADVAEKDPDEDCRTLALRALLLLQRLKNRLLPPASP
# Sequence of UniProt P04183 (P04183 whole entry, looked up): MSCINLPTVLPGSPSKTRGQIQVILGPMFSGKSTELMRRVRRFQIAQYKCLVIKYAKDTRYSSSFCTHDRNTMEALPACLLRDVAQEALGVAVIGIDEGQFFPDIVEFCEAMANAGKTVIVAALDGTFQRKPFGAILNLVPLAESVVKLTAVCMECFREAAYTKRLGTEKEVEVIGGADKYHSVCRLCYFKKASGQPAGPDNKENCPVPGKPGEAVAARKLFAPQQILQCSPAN
# Sequence of UniProt Q9Y5M8 (Q9Y5M8 whole entry, looked up): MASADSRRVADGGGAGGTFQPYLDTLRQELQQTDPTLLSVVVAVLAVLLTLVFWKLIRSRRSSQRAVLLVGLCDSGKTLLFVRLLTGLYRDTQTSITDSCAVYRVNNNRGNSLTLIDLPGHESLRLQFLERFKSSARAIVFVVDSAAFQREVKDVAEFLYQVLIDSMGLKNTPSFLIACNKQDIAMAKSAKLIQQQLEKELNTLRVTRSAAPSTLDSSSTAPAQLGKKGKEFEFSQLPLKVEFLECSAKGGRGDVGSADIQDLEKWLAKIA
# Sequence of UniProt Q15796 (Q15796 whole entry, looked up): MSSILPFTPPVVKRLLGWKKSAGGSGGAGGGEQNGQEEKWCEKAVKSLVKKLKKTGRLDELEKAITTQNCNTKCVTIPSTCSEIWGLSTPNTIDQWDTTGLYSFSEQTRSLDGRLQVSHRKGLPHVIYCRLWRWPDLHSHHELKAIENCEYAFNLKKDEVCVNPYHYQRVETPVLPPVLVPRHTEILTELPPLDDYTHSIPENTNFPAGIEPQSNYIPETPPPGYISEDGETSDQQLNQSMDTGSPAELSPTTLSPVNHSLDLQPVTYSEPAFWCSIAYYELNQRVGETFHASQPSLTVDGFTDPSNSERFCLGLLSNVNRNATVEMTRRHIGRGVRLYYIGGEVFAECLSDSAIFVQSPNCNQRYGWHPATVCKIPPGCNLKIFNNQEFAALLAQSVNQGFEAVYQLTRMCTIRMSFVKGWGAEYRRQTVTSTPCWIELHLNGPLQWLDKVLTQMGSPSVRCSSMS
# Sequence of UniProt Q92536 (Q92536 whole entry, looked up): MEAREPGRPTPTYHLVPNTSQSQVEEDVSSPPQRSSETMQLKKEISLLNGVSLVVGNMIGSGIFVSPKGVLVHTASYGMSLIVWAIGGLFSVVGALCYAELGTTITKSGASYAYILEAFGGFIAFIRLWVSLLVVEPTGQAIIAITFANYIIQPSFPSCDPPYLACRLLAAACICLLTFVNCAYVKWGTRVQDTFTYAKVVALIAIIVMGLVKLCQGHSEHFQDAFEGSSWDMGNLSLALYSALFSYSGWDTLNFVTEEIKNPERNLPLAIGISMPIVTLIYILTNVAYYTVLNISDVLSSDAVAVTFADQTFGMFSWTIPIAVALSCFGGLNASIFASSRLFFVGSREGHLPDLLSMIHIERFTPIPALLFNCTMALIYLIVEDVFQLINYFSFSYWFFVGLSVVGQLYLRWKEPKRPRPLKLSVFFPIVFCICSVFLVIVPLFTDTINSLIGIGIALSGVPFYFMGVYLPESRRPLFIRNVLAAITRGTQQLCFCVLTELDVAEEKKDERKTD
# Sequence of UniProt O15198 (O15198 whole entry, looked up): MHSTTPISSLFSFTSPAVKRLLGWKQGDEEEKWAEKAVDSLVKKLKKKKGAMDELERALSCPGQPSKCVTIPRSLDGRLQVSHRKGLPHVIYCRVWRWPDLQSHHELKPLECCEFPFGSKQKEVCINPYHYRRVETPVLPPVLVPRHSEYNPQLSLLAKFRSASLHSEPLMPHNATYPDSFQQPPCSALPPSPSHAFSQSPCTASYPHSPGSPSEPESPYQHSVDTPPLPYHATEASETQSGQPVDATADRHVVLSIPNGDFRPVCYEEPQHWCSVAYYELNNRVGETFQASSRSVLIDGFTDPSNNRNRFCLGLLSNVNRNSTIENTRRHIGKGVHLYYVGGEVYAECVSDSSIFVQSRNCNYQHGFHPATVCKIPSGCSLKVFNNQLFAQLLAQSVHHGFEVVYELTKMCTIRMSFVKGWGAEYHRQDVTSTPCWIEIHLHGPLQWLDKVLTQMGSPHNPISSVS
# Sequence of UniProt Q9UHB9 (Q9UHB9 whole entry, looked up): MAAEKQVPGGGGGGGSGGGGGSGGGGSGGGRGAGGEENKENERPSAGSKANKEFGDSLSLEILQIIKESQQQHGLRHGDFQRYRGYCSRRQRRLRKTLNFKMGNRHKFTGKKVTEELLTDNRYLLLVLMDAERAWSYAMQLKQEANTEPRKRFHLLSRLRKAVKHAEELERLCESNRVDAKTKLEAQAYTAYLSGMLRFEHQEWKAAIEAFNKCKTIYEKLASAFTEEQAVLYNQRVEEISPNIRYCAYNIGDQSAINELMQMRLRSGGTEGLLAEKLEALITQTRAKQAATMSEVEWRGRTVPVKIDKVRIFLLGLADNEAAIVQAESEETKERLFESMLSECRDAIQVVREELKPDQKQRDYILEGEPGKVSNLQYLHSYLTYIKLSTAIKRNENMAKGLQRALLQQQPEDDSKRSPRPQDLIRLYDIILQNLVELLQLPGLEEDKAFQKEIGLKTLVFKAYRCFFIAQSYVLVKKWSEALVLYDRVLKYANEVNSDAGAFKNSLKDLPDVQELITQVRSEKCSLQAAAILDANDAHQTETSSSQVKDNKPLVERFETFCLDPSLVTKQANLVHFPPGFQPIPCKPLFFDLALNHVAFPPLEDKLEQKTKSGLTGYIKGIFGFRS
# Sequence of UniProt P31641 (P31641 whole entry, looked up): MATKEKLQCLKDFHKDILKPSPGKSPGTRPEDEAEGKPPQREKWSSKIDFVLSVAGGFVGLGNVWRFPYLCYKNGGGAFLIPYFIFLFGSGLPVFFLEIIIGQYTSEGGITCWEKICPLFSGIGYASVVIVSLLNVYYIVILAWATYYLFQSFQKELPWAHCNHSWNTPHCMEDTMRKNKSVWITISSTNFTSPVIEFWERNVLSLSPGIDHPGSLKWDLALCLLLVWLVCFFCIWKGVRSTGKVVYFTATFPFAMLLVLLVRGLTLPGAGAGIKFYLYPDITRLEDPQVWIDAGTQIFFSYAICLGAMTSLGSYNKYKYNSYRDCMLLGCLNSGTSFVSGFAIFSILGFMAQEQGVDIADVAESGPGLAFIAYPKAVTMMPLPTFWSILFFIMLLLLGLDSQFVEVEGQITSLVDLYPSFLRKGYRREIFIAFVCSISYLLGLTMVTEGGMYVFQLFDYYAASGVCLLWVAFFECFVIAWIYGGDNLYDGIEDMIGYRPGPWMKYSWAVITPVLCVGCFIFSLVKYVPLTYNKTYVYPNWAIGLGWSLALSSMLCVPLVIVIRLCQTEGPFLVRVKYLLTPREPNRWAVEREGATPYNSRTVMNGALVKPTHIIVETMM
Target,log2 fold change [1],log2 fold change (volasertib),log2 fold change [2],log2 fold change (epoxomicin),log2 fold change [3],log2 fold change [4],log2 fold change [5],log2 fold change (rosiglitazone),log2 fold change [6],log2 fold change [7],log2 fold change (saracatinib),log2 fold change (sotrastaurin),log2 fold change (alvocidib),log2 fold change (Tubastatin A),log2 fold change [8],log2 fold change (defactinib),log2 fold change (rucaparib),log2 fold change [9],log2 fold change (encorafenib),log2 fold change [10]
SMAD9 (UniProt O15198),0.059,-0.417 (active),-0.137,0.026,-0.006,0.035,0.043,0.13,-0.087,-0.261,0.076,0.078,-0.065,-0.003,-0.013,-0.076,-0.094,0.055,-0.001,-0.049
STXBP2 isoform 3 (UniProt Q15833),-0.015,-0.217,0.138,-0.006,-0.083,-0.025,0.02,0.096,0.116,-0.072,-0.138,-0.242,-0.113,0.085,-0.091,-0.133,0.157,0.142,0.176,-0.203
SRPRB (UniProt Q9Y5M8),-0.141,-0.048,0.031,0.1,-0.046,-0.134,0.042,0.002,-0.05,0.051,-0.03,-0.036,0.002,0.004,0.087,0.026,0.151,0.032,-0.013,-0.064
SRSF7 (UniProt Q16629),0.18,0.215,-0.039,-0.171,0.03,0.181,-0.085,-0.172,0.218,0.175,-0.014,0.12,0.291,0.006,-0.226,0.168,0.3,-0.04,0.038,0.042
SMAD2 (UniProt Q15796),-0.067,-0.347 (active),0.065,0.11,-0.032,-0.014,0.014,0.078,-0.158,-0.018,0.001,-0.235,-0.316,0.016,0.025,-0.142,0.043,0.039,-0.045,-0.052
SLC6A6 (UniProt P31641),-0.011,0.01,0,0.135,0.024,-0.053,-0.012,-0.011,-0.02,0.084,-0.011,0.041,-0.031,-0.143,-0.029,-0.051,0.065,-0.061,-0.051,-0.009
SUPT16H (UniProt Q9Y5B9),-0.426,-0.363,0.095,0.085,-0.108,-0.089,0.285,0.073,-0.02,-0.198,-0.125,-0.209,-0.359,0.374,0.034,-0.476 (active),-0.104,0.024,0.113,-0.138
SNX3 (UniProt O60493),-0.071,-0.147,0.107,-0.033,-0.176,0.057,0.077,0.018,0.116,-0.319,-0.086,0.038,-0.016,-0.005,0.018,-0.067,0.081,0.026,0.194,-0.079
TELO2 (UniProt Q9Y4R8),-0.083,-0.359 (active),-0.017,-0.093,-0.031,0.005,0.123,0.036,0.154,-0.052,-0.05,-0.211,-0.015,-0.004,0.03,-0.019,0.2,0.145,0.049,-0.057
TIPRL (UniProt O75663),-0.061,-0.23 (active),0.072,0.025,-0.012,-0.057,0.032,0.085,0.021,-0.214,-0.028,-0.056,-0.119,0,0.009,-0.049,0.013,-0.001,0.035,-0.014
SRP68 (UniProt Q9UHB9),-0.077,-0.487 (active),0.079,0.094,-0.093,-0.024,0.019,0.048,0.133,-0.18,-0.033,-0.179,0.044,0.085,-0.002,-0.019,0.152,0.049,0.14,-0.073
SLC7A6 (UniProt Q92536),0.048,0.042,-0.099,0.211,0.014,-0.018,0.04,0.023,-0.036,0.122,0.018,0.022,-0.096,0,-0.16,-0.056,-0.034,0.027,0.002,-0.047
TK1 (UniProt P04183),0.039,0.062,-0.039,0.084,-0.015,0.001,-0.009,0,-0.075,-0.046,0.067,0.036,-0.028,0.034,-0.013,-0.021,-0.015,-0.003,-0.005,0.024
TAF9 (UniProt Q16594),-0.028,0.095,-0.029,0.12,0.025,0.034,-0.021,-0.001,0.061,0.077,0.076,0.021,0.142,-0.023,-0.1,0.016,-0.019,-0.065,-0.048,0.103
SPTBN1 (UniProt Q01082),0.009,-0.163,0.079,-0.024,-0.048,0.013,0.018,0.001,0.081,0.048,-0.019,-0.224 (active),-0.03,0.042,0.048,-0.125,0.084,-0.047,0.064,-0.057
STIM1 (UniProt Q13586),-0.116,-0.206,0.025,0.028,0.004,0.023,0.007,0.037,-0.047,-0.195,0.003,0,-0.075,-0.029,-0.001,-0.048,0.011,-0.047,0.052,0.032

# From the supplement of paper PMC10849652
